Key:
[1] = target: T1, Mitogen-activated protein kinase 12 (Homo sapiens) (UniProt P53778); settings: at 1 µM;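 further: values are averaged p38gamma kinase inhibition readings, compounds tested at 1 µM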
T1 sequence (whole entry): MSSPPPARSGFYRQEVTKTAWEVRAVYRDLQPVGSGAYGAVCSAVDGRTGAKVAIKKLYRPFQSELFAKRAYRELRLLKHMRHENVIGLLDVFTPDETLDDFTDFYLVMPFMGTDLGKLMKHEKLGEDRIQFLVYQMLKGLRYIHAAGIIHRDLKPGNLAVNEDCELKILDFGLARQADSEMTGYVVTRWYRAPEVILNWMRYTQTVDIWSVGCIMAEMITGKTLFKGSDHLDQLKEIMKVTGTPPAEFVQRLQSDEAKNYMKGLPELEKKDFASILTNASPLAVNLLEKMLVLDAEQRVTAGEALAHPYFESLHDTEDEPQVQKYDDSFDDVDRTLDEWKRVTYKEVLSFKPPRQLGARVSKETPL

[2] = target: SRSF protein kinase 1 (Homo sapiens) (UniProt Q96SB4); settings: at 0.1 µM
Chain of SRSF protein kinase 1 (Homo sapiens) (Q96SB4 whole entry, canonical isoform): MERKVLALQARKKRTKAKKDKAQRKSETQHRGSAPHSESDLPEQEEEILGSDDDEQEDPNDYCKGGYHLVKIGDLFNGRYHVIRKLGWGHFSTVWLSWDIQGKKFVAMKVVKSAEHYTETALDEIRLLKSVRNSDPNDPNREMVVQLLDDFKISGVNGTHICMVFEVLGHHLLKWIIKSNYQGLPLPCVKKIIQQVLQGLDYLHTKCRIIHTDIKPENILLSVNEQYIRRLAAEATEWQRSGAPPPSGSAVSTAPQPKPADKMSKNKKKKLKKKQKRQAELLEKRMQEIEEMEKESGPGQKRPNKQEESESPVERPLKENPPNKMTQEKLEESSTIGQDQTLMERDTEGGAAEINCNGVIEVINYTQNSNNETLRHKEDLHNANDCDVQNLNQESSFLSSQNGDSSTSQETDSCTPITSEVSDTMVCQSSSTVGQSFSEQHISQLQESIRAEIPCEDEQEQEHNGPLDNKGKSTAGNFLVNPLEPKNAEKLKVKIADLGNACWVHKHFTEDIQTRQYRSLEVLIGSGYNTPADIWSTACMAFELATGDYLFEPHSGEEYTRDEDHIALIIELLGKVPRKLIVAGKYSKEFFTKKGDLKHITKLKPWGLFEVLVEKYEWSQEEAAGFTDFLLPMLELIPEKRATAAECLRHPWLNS

[3] = target: SRSF protein kinase 1 (Homo sapiens) (UniProt Q96SB4); settings: at 1 µM
[4] = target: Phosphatidylinositol 4,5-bisphosphate 3-kinase catalytic subunit alpha isoform (Homo sapiens) (UniProt P42336); settings: at 0.1 µM
Chain of Phosphatidylinositol 4,5-bisphosphate 3-kinase catalytic subunit alpha isoform (Homo sapiens) (P42336 whole entry, canonical isoform): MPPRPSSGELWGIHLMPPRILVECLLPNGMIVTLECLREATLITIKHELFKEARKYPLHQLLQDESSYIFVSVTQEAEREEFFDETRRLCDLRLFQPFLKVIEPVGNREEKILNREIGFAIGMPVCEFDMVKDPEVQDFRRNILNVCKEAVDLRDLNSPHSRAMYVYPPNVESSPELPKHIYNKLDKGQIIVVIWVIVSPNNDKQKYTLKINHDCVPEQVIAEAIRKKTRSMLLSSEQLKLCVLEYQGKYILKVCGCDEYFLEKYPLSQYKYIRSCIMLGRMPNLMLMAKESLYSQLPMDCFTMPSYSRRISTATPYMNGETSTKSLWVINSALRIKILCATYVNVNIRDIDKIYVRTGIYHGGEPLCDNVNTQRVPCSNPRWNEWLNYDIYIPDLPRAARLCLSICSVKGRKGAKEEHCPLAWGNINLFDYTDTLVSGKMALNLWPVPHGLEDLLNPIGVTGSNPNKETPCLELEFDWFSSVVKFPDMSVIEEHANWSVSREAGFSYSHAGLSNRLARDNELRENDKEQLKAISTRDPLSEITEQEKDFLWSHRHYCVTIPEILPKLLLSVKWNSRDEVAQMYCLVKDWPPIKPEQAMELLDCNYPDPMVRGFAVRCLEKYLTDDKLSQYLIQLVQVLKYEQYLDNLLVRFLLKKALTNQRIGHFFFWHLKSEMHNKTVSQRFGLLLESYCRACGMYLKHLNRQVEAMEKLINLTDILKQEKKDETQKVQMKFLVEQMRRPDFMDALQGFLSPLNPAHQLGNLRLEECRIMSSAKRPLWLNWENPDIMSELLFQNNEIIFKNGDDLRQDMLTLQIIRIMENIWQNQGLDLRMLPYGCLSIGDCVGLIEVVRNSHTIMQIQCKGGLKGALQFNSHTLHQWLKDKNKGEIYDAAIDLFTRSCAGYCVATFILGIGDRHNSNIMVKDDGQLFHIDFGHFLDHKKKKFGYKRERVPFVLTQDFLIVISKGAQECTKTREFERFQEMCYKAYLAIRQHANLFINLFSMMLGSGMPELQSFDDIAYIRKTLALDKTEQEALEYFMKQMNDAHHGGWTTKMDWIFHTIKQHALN

[5] = target: Phosphatidylinositol 4,5-bisphosphate 3-kinase catalytic subunit alpha isoform (Homo sapiens) (UniProt P42336); settings: at 1 µM
[6] = target: T2, Phosphatidylinositol 4,5-bisphosphate 3-kinase catalytic subunit delta isoform (Homo sapiens) (UniProt O00329); settings: at 0.1 µM
T2 sequence (whole entry): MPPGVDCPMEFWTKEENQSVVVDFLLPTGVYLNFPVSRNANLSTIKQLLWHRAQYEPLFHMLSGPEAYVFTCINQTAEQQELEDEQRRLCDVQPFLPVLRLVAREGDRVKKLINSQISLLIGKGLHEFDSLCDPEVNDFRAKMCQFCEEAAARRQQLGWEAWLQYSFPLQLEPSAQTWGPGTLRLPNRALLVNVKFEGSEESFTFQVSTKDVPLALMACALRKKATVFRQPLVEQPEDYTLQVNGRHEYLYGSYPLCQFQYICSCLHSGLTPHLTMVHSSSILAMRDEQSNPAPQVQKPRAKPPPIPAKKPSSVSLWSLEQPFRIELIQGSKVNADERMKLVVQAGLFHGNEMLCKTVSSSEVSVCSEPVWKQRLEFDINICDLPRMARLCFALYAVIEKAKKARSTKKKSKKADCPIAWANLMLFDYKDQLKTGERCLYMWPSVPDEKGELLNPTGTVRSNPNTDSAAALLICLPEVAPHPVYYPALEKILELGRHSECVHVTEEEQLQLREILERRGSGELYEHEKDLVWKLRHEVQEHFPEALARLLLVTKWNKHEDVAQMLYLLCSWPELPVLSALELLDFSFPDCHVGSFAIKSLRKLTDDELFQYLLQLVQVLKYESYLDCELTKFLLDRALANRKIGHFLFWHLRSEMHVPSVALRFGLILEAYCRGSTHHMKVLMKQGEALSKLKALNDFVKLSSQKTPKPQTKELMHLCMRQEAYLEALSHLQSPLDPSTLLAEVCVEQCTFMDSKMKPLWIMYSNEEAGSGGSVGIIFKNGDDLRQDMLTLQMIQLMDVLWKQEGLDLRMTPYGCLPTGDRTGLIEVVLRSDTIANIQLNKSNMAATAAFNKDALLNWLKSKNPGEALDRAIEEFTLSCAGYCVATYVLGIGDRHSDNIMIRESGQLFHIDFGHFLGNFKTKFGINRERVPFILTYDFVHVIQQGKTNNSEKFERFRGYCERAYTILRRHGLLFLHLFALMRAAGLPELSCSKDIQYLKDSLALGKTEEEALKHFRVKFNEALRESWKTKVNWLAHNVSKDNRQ

[7] = target: T2, Phosphatidylinositol 4,5-bisphosphate 3-kinase catalytic subunit delta isoform (Homo sapiens); settings: at 1 µM
[8] = target: Phosphatidylinositol 4-kinase beta (Homo sapiens) (UniProt Q9UBF8); settings: at 0.1 µM
Chain of Phosphatidylinositol 4-kinase beta (Homo sapiens) (Q9UBF8 2-816 limits assumed): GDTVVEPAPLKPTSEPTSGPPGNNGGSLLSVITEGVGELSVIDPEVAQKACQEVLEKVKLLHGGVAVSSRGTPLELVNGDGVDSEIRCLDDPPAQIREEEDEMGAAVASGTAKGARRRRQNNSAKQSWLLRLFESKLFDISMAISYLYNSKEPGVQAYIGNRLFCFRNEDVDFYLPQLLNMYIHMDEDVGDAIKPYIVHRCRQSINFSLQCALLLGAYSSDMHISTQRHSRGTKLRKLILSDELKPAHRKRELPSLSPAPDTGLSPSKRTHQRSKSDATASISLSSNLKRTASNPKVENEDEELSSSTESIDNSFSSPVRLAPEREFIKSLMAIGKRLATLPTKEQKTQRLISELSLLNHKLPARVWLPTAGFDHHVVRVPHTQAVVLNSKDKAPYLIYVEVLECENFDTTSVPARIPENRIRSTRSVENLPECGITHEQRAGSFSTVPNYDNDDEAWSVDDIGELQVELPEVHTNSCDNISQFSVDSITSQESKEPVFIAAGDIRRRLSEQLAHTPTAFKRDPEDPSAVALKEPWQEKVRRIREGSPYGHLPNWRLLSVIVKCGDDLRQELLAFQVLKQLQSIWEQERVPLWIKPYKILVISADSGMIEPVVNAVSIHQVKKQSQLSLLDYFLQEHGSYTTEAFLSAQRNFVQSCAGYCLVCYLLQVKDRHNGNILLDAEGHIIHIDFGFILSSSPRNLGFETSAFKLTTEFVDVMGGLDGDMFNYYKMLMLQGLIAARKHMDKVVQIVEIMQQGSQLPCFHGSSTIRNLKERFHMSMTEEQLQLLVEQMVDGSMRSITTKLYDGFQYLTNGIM

[9] = target: Phosphatidylinositol 4-kinase beta (Homo sapiens) (UniProt Q9UBF8); settings: at 1 µM
[10] = target: Sphingosine kinase 1 (Homo sapiens) (UniProt Q9NYA1); settings: at 0.1 µM
Chain of Sphingosine kinase 1 (Homo sapiens) (Q9NYA1 whole entry): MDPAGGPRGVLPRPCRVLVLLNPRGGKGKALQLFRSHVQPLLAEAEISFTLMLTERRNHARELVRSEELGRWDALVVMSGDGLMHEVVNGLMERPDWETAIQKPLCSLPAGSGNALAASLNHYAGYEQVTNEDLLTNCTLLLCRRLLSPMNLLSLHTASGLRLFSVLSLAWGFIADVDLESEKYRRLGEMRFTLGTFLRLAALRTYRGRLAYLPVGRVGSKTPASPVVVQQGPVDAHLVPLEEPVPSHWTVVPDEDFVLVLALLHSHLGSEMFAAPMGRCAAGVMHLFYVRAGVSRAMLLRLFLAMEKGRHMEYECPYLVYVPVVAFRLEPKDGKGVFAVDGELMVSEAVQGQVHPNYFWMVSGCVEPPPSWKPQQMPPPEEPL

[11] = target: Sphingosine kinase 1 (Homo sapiens) (UniProt Q9NYA1); settings: at 1 µM
[12] = target: T3, Sphingosine kinase 2 (Homo sapiens) (UniProt Q9NRA0); settings: at 0.1 µM
T3 sequence (whole entry): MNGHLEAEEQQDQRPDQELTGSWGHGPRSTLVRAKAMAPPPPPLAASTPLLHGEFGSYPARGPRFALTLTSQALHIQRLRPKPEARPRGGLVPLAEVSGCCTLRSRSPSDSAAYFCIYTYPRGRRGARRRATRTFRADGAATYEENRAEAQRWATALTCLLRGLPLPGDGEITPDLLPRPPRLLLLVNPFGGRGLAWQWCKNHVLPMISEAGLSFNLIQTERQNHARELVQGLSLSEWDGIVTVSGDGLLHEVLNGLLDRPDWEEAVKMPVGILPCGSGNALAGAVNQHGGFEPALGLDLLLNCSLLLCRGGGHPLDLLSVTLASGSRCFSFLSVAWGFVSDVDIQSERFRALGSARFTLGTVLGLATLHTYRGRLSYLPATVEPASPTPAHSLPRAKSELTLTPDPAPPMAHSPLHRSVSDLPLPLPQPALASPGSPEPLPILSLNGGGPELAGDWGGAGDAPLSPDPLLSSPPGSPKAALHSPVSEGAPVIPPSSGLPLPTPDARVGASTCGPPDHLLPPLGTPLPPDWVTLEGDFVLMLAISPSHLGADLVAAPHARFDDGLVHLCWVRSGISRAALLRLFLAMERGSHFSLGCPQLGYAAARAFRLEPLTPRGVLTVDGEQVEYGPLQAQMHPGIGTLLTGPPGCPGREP

[13] = target: T3, Sphingosine kinase 2 (Homo sapiens); settings: at 1 µM
[14] = target: Casein kinase II subunit alpha (Homo sapiens) (UniProt P68400); settings: at 0.1 µM
Chain of Casein kinase II subunit alpha (Homo sapiens) (P68400 whole entry, looked up): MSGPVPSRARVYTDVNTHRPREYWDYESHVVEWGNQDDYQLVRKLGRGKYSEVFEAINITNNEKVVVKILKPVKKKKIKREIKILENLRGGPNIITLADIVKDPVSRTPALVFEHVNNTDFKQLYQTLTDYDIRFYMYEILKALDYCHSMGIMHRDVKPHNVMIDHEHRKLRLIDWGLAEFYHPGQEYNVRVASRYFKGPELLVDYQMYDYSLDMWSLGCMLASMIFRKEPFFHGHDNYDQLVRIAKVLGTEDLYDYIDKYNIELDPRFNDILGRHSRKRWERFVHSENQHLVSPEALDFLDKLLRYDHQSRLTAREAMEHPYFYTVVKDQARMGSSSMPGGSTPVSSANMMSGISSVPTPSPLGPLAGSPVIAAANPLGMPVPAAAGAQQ

[15] = target: Casein kinase II subunit alpha (Homo sapiens) (UniProt P68400); settings: at 1 µM
[16] = target: T4, Inhibitor of nuclear factor kappa-B kinase subunit alpha (Homo sapiens) (UniProt O15111); settings: at 0.1 µM
T4 sequence (whole entry): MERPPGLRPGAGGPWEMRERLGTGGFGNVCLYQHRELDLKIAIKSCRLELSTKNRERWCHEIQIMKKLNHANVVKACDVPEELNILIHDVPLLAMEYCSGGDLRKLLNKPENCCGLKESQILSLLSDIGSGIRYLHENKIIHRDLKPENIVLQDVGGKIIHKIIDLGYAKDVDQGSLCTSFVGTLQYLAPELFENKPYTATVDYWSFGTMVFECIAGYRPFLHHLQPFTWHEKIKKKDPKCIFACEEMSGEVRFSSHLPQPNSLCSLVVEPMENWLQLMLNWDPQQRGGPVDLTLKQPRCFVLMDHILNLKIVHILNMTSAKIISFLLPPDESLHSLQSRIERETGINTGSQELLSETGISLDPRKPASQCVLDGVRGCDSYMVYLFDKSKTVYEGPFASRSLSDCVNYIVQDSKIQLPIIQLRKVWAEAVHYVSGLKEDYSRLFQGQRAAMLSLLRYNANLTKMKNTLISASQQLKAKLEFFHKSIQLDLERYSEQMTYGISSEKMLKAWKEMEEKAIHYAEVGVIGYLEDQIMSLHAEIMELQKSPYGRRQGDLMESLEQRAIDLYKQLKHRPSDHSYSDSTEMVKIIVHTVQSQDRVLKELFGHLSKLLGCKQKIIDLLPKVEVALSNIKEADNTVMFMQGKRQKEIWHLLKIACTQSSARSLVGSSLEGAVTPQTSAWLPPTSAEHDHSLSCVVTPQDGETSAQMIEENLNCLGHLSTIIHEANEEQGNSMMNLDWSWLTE

[17] = target: T4, Inhibitor of nuclear factor kappa-B kinase subunit alpha (Homo sapiens); settings: at 1 µM
[18] = target: T5, Inhibitor of nuclear factor kappa-B kinase subunit beta (Homo sapiens) (UniProt O14920); settings: at 0.1 µM
T5 sequence (whole entry): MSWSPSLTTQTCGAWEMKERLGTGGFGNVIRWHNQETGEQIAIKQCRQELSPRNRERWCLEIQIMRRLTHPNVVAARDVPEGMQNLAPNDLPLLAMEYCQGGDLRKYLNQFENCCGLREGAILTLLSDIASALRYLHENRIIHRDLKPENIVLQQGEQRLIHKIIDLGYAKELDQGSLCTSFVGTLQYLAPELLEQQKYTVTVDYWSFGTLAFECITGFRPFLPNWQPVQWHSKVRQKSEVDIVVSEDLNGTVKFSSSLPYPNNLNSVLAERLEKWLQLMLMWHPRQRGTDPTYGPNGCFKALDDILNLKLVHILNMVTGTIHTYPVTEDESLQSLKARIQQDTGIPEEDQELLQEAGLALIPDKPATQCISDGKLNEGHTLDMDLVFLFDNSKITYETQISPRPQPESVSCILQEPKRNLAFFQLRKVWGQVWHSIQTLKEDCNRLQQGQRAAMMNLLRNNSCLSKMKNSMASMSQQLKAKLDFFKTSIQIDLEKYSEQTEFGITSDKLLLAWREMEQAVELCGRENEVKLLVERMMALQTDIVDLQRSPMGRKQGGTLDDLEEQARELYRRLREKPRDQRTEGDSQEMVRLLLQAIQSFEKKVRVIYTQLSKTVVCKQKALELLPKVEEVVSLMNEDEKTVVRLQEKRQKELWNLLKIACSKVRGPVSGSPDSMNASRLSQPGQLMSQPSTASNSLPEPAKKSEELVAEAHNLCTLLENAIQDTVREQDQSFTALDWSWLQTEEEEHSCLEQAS

[19] = target: T5, Inhibitor of nuclear factor kappa-B kinase subunit beta (Homo sapiens); settings: at 1 µM
[20] = target: T6, Inhibitor of nuclear factor kappa-B kinase subunit epsilon (Homo sapiens) (UniProt Q14164); settings: at 0.1 µM;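 further: mean inhibition of IKKε reported, from the GSK PKIS dataset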
T6 sequence (whole entry): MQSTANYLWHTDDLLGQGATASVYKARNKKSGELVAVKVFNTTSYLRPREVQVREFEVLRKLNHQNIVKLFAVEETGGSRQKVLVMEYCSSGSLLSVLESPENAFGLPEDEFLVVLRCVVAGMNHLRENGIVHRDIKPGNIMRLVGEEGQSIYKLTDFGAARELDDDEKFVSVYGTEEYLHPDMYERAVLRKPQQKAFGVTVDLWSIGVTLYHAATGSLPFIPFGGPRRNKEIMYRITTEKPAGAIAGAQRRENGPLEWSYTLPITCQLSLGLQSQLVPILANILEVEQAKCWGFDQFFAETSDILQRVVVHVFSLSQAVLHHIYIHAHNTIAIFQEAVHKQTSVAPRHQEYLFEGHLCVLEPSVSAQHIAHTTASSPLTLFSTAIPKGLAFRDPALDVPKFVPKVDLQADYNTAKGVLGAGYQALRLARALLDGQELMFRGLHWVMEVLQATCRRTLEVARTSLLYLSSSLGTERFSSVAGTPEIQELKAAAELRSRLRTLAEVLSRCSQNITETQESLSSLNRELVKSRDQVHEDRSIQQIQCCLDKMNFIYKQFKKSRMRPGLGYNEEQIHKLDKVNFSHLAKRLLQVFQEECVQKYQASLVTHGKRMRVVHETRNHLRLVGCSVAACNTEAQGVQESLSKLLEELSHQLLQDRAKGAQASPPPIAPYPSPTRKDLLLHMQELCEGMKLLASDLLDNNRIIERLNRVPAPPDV

Row | SMILES | inhibition [1] [%] | inhibition [2] [%] | inhibition [3] [%] | inhibition [4] [%] | inhibition [5] [%] | inhibition [6] [%] | inhibition [7] [%] | inhibition [8] [%] | inhibition [9] [%] | inhibition [10] [%] | inhibition [11] [%] | inhibition [12] [%] | inhibition [13] [%] | inhibition [14] [%] | inhibition [15] [%] | inhibition [16] [%] | inhibition [17] [%] | inhibition [18] [%] | inhibition [19] [%] | inhibition [20] [%]
1 | COc1cc2ncn(-c3cc(OCc4ccccc4C(F)(F)F)c(C(C)=O)s3)c2cc1OC | 2.91 | -0.85 | -1.87 | 1.72 | 2.65 | 1.03 | 1.51 | 1.58 | -4.62 | -1.64 | -6.56 | -0.29 | -1.72 | 5.99 | 2.45 | 2.23 | 7.97 | 5.2 | 9.05 | 6.32
2 | COc1cccc(-n2cnc3c(N/N=C/c4ccncc4)ncnc32)c1 | -1.27 | 1.41 | 4.2 | -0.19 | -3.79 | -1.29 | -2.3 | 5.84 | -1.85 | -0.37 | 0.02 | 0.58 | -0.25 | 0.97 | 10.8 | 0.84 | -1.74 | 1.12 | 3.32 | 3.81
3 | CCc1ccc(Oc2nccc(-c3c(-c4ccc(F)cc4)ncn3C3CCNCC3)n2)cc1 |  | -2.85 | -3.81 | 3.74 | 3.81 | 1.87 | 6.26 | 3.17 | 2.82 | 1.33 | 11.5 | 1.25 | 0.72 | 3.17 | 4.14 | -3.32 | -1.04 | 3.54 | 4.07 | 8.2

— ChEMBL document CHEMBL1961873, “Compounds: GSK PKIS; Assays: Nanosyn kinase panel” (2012)
